Results: PubChem BioAssay (NCATS)
Results filed as inconclusive are left out. Entries that show only a call come without a potency. Activity calls are given as the source filed them. Unless noted, the call rests on the fitted dose curve; in most records, active means well fitted curve in the direction sought with a large enough effect; inconclusive means small, poorly fitted or top-dose-only effect, or another doubt; inactive means no such curve, though single readings can be large; an effect the other way counts as inactive or inconclusive.

Key:
[1] = S16 Schwann cell PMP22 intronic element beta-lactamase assay (AID 624044; calls by dose curve; further: nearly all actives have a fitted effect of over 15% in size)
Summary of the method: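 Beta-lactamase reporter under a PMP22 intronic regulatory element in stable S16 rat Schwann cells; 24 h compound exposure. 460 nm blue signal normalized between DMSO (0%) and potassium clavulanate, with 535 nm FRET tracking viability; curves classed by r2 and response.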

[2] = biological target: Glutaminase kidney isoform, mitochondrial (Homo sapiens) (UniProt O94925); test: qHTS for Inhibitors of Glutaminase (GLS): LOPAC Validation (AID 624146);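 further: glutamate product detected by oxidase and peroxidase coupled Amplex red fluorescence gain; series mostly up to about 46 µM; nearly all actives have a fitted effect of over 60% in size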
Summary of the method: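 hKGA; 45 mM KH2PO4 pH 8.2 + 0.02% Tween-20; cpd via pin tool; 1 mM Gln soln; GluOx/HRP/Amplex Red; RT 30 min; fluor. t0 & final.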

[3] = qHTS of Trypanosoma Brucei Inhibitors: LOPAC Validation (AID 624147)
Summary of the method: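 Activity of T. brucei pyruvate kinase was followed by Kinase-Glo Plus luminescence after the enzyme reacted 45 min at room temperature with 130 uM ADP (final) and substrate. Test compounds were added before ADP at multiple concentrations.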

[4] = biological target: Voltage-gated inwardly rectifying potassium channel KCNH2 (Homo sapiens) (UniProt Q12809); test: qHTS Assay for Small Molecule Inhibitors of the Human hERG Channel Activity (AID 588834);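 further: top concentration of the series differs between compounds; lower thallium flux fluorescence means stronger hERG block; nearly all actives have a fitted effect of over 50% in size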
Summary of the method: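 In hERG-transduced U2OS cells, dye-loaded for 1 hr at room temperature in dark, test compounds incubated 10 min at 37 °C before thallium stimulation. AC50 values derived by Hill modelling of concentration-response.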

[5] = biological target: Luciferin 4-monooxygenase (Photinus pyralis) (UniProt P08659); test: Biochemical firefly luciferase enzyme assay for NPC (AID 624030);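 further: purified P. pyralis luciferase at 10 nM with luciferin and ATP substrate; series mostly up to about 59 µM; nearly all actives have a fitted effect of over 70% in size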
Summary of the method: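 Counter-screen for direct inhibition of the luciferase enzyme by approved-drug library compounds, run at 10 nM enzyme in 50 mM Tris acetate (final). Luminescence was read within 5 min of enzyme-buffer addition and normalized to PTC124 versus DMSO (0%).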

[6] = S16 Schwann cell PMP22 intronic element firefly luciferase assay (AID 624032); further: nearly all actives have a fitted effect of over 30% in size; further: potency means the concentration at half of the fitted maximal effect
Summary of the method: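 Rat S16 Schwann cells stably carrying a PMP22 intronic element-driven Fluc reporter were seeded overnight, then exposed to compounds for 24 h at 37 °C. Luminescence was normalized to PTC124 (positive control) and DMSO (0% activity).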

[7] = S16 Schwann cell viability assay (CellTiter-Glo assay) (AID 624031);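 further: native untransfected S16 rat Schwann cells; series mostly up to about 58 µM; nearly all actives have a fitted effect of over 70% in size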
Summary of the method: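 Counter-screen for cytotoxicity: parental S16 rat Schwann cells lacking the PMP22 reporters, treated 24 h with compound, viability from cellular ATP by CellTiter-Glo luminescence, normalized to DMSO (0%) and no-cell wells.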

Sequence of Glutaminase kidney isoform, mitochondrial (Homo sapiens) (O94925 whole entry, looked up, canonical isoform): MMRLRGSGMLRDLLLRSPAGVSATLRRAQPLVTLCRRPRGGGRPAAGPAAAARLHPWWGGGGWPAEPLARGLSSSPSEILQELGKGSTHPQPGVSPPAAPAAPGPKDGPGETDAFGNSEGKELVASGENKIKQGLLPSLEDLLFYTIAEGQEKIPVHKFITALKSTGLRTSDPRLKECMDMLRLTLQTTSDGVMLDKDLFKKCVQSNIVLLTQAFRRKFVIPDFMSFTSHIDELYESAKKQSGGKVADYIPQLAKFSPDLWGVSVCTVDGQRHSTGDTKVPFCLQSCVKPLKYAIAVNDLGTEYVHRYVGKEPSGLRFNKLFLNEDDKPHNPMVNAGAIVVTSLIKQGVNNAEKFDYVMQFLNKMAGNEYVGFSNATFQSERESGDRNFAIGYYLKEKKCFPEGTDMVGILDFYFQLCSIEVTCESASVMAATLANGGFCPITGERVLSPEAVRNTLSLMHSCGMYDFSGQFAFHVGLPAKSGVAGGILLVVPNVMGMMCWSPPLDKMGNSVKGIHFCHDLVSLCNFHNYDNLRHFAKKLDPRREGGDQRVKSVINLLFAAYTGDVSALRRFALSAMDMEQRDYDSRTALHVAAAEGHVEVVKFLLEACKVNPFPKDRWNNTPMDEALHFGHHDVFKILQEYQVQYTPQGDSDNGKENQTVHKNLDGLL
Sequence of Luciferin 4-monooxygenase (Photinus pyralis) (P08659 whole entry, looked up): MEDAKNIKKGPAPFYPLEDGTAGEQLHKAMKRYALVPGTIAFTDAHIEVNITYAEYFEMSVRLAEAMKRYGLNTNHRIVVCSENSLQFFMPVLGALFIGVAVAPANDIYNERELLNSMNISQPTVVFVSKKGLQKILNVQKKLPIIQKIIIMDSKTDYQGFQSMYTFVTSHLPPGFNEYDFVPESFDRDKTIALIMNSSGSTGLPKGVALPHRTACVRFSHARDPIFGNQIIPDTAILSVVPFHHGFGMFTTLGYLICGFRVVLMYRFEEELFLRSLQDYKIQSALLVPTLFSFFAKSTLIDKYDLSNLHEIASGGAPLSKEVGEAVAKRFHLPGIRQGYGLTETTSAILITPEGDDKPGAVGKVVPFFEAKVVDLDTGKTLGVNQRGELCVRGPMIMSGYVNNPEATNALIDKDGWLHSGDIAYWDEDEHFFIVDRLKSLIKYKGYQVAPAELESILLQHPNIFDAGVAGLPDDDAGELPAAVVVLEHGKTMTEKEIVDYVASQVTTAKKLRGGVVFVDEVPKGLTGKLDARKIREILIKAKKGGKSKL
Sequence of Voltage-gated inwardly rectifying potassium channel KCNH2 (Homo sapiens) (Q12809 whole entry, looked up): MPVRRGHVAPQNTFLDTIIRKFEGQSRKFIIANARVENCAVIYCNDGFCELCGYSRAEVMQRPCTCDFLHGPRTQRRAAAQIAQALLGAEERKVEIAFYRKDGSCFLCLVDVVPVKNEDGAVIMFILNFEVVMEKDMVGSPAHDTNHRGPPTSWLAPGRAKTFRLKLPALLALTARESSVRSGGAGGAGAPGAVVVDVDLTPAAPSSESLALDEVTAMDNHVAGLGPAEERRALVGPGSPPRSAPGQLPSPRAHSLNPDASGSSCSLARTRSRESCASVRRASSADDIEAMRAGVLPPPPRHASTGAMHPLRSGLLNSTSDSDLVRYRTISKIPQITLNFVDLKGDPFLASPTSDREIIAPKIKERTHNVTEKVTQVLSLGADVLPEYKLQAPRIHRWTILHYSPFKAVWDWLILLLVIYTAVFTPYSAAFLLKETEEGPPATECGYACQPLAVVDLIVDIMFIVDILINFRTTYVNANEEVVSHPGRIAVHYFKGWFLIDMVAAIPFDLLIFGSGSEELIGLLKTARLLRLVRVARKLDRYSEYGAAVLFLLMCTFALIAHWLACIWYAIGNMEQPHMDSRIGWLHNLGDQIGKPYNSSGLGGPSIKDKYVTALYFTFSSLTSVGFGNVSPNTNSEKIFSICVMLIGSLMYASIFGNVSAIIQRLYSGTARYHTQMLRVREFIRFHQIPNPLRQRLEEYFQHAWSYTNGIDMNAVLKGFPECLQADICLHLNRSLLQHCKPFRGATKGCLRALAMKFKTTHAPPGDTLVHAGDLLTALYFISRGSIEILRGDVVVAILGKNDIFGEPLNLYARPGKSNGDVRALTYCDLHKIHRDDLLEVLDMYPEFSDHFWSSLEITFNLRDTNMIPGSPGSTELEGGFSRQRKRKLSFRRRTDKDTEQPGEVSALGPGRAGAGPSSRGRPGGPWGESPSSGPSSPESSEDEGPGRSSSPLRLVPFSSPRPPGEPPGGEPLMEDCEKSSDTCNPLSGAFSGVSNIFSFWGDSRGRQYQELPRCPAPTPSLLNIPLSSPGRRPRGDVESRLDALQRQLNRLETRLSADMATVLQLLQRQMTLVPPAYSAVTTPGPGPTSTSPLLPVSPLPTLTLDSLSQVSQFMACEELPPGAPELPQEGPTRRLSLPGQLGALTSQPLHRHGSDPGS

Structure (SMILES) | Potency [1] | Potency [2] | Potency [3] | Potency [4] | Potency [5] | Potency [6] | Potency [7]
CN1CCN(C2=Nc3cc(Cl)ccc3Nc3ccccc32)CC1 | inactive | inactive | inactive |  |  |  | 
NC(CO)C(=O)NNCc1ccc(O)c(O)c1O (stereo unspecified) |  |  | inactive | inactive |  |  | 
COc1ccccc1OCCNCC(O)COc1cccc2[nH]c3ccccc3c12 (stereo unspecified) | inactive | inactive | inactive |  | inactive | 25.6 µM (active) | 
Cc1ccccc1N1C(=O)c2cc(S(N)(=O)=O)c(Cl)cc2NC1C (stereo unspecified) |  | inactive | inactive |  | inactive |  | 
Fc1ccc([C@@H]2CCNC[C@H]2COc2ccc3c(c2)OCO3)cc1 |  | inactive | inactive |  |  |  | 
Nc1nnc(-c2cccc(Cl)c2Cl)c(N)n1 | inactive | inactive | inactive |  | inactive | inactive | inactive
